# Compounds with a hit are over-represented: about 8% of the library has one in this group of screens.
# HT1080 IDH1KD tx = kills HT-1080 cells with IDH1 knockdown; AID 686971; HT-1080 IDH1 knockdown viability, ATP luminescence, 48 h; actives 2% (n = 360,000); Potency, µM (top dose mostly 46.1 µM), hits mostly cytotoxic
#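 Using the IDH1-knockdown HT-1080 line run in the same batch and compound series as the NT line, viability after 48 h at 37 °C was determined by CellTiter-Glo luminescence and expressed as % activity.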
# KB-3-1 cytotox = KB-3-1 parental cell cytotoxicity. KB-3-1 viability, CellTiter-Glo ATP luminescence, 72 h. Potency, µM (series often up to 46.1 µM), most hits filed as cytotoxic. actives 1.4% (n = 400,000). AID 1347075; further: nearly all actives have a fitted effect of over 60% in size
#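 Parental KB-3-1 viability, qHTS format: 72 h compound exposure, 37 °C; CellTiter-Glo; media-only wells and DMSO plates as controls; concentration-effect fits on corrected data.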
# MCF10A rereplic = DNA re-replication induction in MCF 10a cells; Potency, µM (doses to about 46.1 µM), hits mostly activators; MCF 10A DNA re-replication, Hoechst nuclear intensity, 48 h; actives 2.9% (n = 350,000); further: nearly all actives have a fitted effect of over 50% in size
# SW480 rerep = DNA re-replication induction in SW480 cells. actives 1.8% (n = 340,000). Potency, µM (titrated, usually from 46.1 µM), usual class: activators. SW480 DNA re-replication, Hoechst DNA content imaging, 48 h. AID 624297; further: nearly all actives have a fitted effect of over 55% in size
#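 Per well, 250 cells were exposed to pinned compound for 48 hr. Nuclear DNA was visualised with Hoechst (40 min, 37 C) and total object intensity recorded by fluorescence scanning.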
# KB-V1 cytotox = kills drug-selected multidrug resistant KB-V1 cells; KB-V1 MDR cells viability, CellTiter-Glo, 72 h; Potency, µM (top dose mostly 46.1 µM), hits mostly cytotoxic; actives 3.4% (n = 400,000); further: nearly all actives have a fitted effect of over 60% in size
#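 In this primary screen, KB-V1 cells overexpressing P-gp are incubated with library compounds (lowest to highest concentration) for 72 h at 37 degrees C before a luminescent ATP viability read.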
# HT1080NT lethal = kills 2HG-producing HT-1080-NT fibrosarcoma cells | HT-1080-NT fibrosarcoma viability, CellTiter-Glo ATP luminescence, 48 h | Potency, µM (titrated, usually from 46.1 µM), actives largely listed as cytotoxic | actives 1.6% (n = 360,000);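 further: NT is the 2HG producing partner of a matched IDH1 knockdown line; nearly all actives have a fitted effect of over 55% in size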
#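 Fibrosarcoma NT cells, 750 per well in 5% FBS RPMI, were exposed to compound for 48 hours. Viability: CellTiter-Glo luminescence.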
# Numbers stand for hits; . = inactive; ? = inconclusive; / = no result given; [ ] = another dose, or the depositor's remark. The call rests on the fitted dose curve; in most records, active means well fitted curve in the direction sought with a large enough effect; inconclusive means small, poorly fitted or top-dose-only effect, or another doubt; inactive means no such curve, though single readings can be large; an effect the other way counts as inactive or inconclusive.
SMILES,HT1080 IDH1KD tx,KB-3-1 cytotox,MCF10A rereplic,SW480 rerep,KB-V1 cytotox,HT1080NT lethal
O=C(CCN1CCN(C(c2ccccc2)c2ccccc2)CC1)N/N=C/c1ccc(O)cc1,.,.,.,.,.,.
Cc1cc(C)cc(NC(=O)c2ccc([N+](=O)[O-])o2)c1,16µM,?,3.3µM,?,13µM,?
O=C(NCc1ccco1)c1ccc(CS(=O)(=O)Cc2ccc(Cl)cc2)o1,.,.,?,.,14.6µM,.
COc1ccc(S(=O)(=O)N2CCN(c3cc(-c4ccccc4)nc4ncnn34)CC2)cc1,?,?,.,.,23.1µM,.
CCOC(=O)Cc1csc(NC(=O)CN2CCOCC2)n1,.,.,.,.,.,.
COc1ccccc1NC(=S)NC1CCCCC1,.,.,.,.,.,.
CCn1c(CNc2ccc(F)cc2)nnc1SCC(=O)Nc1ccc(OC)cc1OC,.,.,.,.,?,.
Cc1cc(NC(=O)c2ccc(Cl)cc2)n(CCOC(=O)c2ccc(Cl)cc2)n1,.,.,.,.,?,.
COc1ccccc1CNC(=O)CCC1N=C2c3ccccc3N=C(SCC(=O)Nc3ccc(N(C)C)cc3)N2C1=O (configuration not stated),/,.,/,/,.,/
COc1cccc(C2(c3cccc(OC)c3)CC2C(=O)Nc2ccccc2Cl)c1 (configuration not stated),21µM,.,.,?,?,?
Cn1c(=O)oc2cc(S(=O)(=O)Nc3ccc(O)cc3)ccc21,.,.,.,.,?,.
CC(C)C(=O)N1CCN(c2ccc(NC(=O)c3ccc(Br)o3)cc2)CC1,.,.,.,.,.,?
Nc1nn(-c2ccccc2)c(N)c1N=Nc1ccccc1,16.4µM,?,5.8µM,5.17µM,5.8µM,?
CCCS(=O)(=O)c1nnnn1-c1cccc(OC)c1,6.3µM,.,6.5µM,?,.,10µM
COc1ccc(CC(=O)N2CCc3cc(OC)c(OC)cc3C2COc2ccc(F)cc2)cc1 (configuration not stated),/,.,/,/,7.31µM,/
Cc1cc(=O)[nH]c(SCC(=O)Nc2ccc(Cl)cn2)n1,.,.,.,.,.,.
C=CCn1c(CNc2ccc(C)cc2)nnc1SCC(=O)N/N=C/c1ccc(O)cc1O,.[9.24 µM],.,?,.,.,?
CC1(C)Cc2c(c(-c3ccco3)nc3sc4c(NCCN5CCOCC5)ncnc4c23)CO1,16.4µM,.,?,.,.,23.1µM
Cc1cc(=O)oc2cc(OCC(=O)N3CCCC3)c(Cl)cc12,.,.,.,.,.,.
C/C(N)=C(/C#N)C(=O)COc1ccc(Cl)cc1Cl,.,.,?,.,.,.
Cc1ccc(Nc2cc(C)c3ccc(O)cc3n2)cc1C,.,?,23.1µM,?,.,.
CN(/N=C\c1ccc(O)c(O)c1)c1nc(-c2ccccc2)cc(-c2ccccc2)n1,?,.,?,18µM,?,?
Cc1ccc(C(=O)Nc2ncc(Cc3ccccc3)s2)o1,/,3.5µM,?,.,.,/
Nc1nc(CN2CCN(Cc3ccccc3)CC2)nc(Nc2ccccc2)n1,?,?,.,.,21µM,?
CCNC(=S)N/N=C(\C)c1cc2ccccc2o1,.,.,.,.,.,.
SMILES,HT1080 IDH1KD tx,KB-3-1 cytotox,MCF10A rereplic,SW480 rerep,KB-V1 cytotox,HT1080NT lethal
N#Cc1ccc(-c2cccs2)nc1SCc1cccnc1,?,?,0.411µM,0.731µM,?,?
Cc1ccc(S(=O)(=O)NCC(c2ccc(N(C)C)cc2)N2CCOCC2)cc1 (configuration not stated),/,.,/,/,.,/
N#C/C(=C/c1ccc(N2CCCCC2)o1)C(=O)Nc1ccc2ccccc2c1,?,.,?,.,?,.
Cc1ccc2[nH]c3c(c2c1)CCCC3NC(=O)CCl (configuration not stated),9.2µM,.,20.6µM,8.2µM,?,1.3µM
COc1ccc(C(c2sc3ncnn3c2O)N2CC(C)OC(C)C2)cc1OC (configuration not stated),.,?,.,?,.,.
Cc1onc(-c2ccccc2)c1C(=O)NCCc1c[nH]c2ccccc12,.,.,.,.,?,.
COc1ccc(C(=O)COC(=O)c2cncc(Br)c2)cc1,.,.,.,.,.,.
CC(=O)N1CCN(C(=O)CSc2ncnc3sc(C)c(C)c23)CC1,.,?,.,.,15µM,.
CCn1c(COc2ccccc2C)nnc1SCC(=O)Nc1ccc2c(c1)OCCO2,.,.,?,.,4.6µM,.
Cc1ccc(-c2[nH]c3ccccc3c2C(C[N+](=O)[O-])c2ccco2)cc1 (configuration not stated),?,.,18µM,?,21µM,16µM
CCOc1ccc(N2CC(C(=O)Nc3ccc4c(c3)OCCO4)CC2=O)cc1 (configuration not stated),.,5.2µM,.,.,.,.
